# Reference: the supplement of paper PMC10646978
# ± gives the standard deviation.
# How the values were obtained:
# Settings in all cases: modulator concentration 10 µM
# [1] = tested on: RAW-Dual (murine macrophage reporter line); test: NF-kB reporter (SEAP) activity fold change vs agonist alone; higher = enhanced NF-kB activity
# How it was run: (§1)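 RAW-Dual murine macrophage reporter cells were seeded at 50 000 per well in 384-well plates and pre-incubated 1 hour at 37 °C with compound pin-transferred to 10 μM final. After 1 hour, a PRR agonist was added and cells incubated overnight. Supernatant NF-κB (SEAP, QUANTI-Blue, 620 nm absorbance) and IRF (Lucia luciferase, QUANTI-Luc, luminescence) signals were divided by the mean agonist-only control on the same plate to give fold change. Two replicate plates were averaged, with errors by propagation.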
# [2] = tested on: RAW-Dual (murine macrophage reporter line); test: IRF reporter (Lucia luciferase) activity fold change vs agonist alone; higher = enhanced IRF activity
# How it was run: as §1
# [3] = tested on: RAW-Dual (murine macrophage reporter line); test: viability score (confluency relative to resting cells, overnight) (fraction); higher = more viable, active = viable (0.7 or more)
# How it was run: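 RAW-Dual macrophages in 384-well plates were incubated overnight with compound, final concentration 10 μM. Confluency images from IncuCyte were processed in IncuCyte software into two masks covering all imaged wells. The viability score is each well's confluency relative to resting cells, and a compound met the cutoff when both masks exceeded 70% of resting cells.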
# [4] = agonist: CpG ODN 1826 0.5 ug/mL
SMILES,"NF-kB reporter [1, 4]",NF-kB reporter ([1]; agonist: LPS 0.1 ug/mL),NF-kB reporter ([1]; agonist: MPLA […]),IRF reporter ([2]; agonist: 3'3'-cGAMP 10 ug/mL),IRF reporter ([2]; agonist: LPS 0.1 ug/mL),IRF reporter ([2]; agonist: MPLA […]),viability score [3]
COc1ccccc1CC(=O)N1CCN(Cc2cnnn2-c2ccccc2F)CC1,0.894 ± 0.048,0.985 ± 0.084,1.15 ± 0.065,1.16 ± 0.093,1.14 ± 0.19,1.11 ± 0.46,1.01 (active)
O=C1NC(=O)C(C(CC(=O)c2ccccc2)c2ccccc2)C(=O)N1 (centres undefined),1.04 ± 0.093,0.984 ± 0.076,0.93 ± 0.035,0.942 ± 0.12,1.02 ± 0.045,0.931 ± 0.14,1 (active)
Nc1nc(N)nc(NC2CC2)n1,1.47 ± 0.063,1.15 ± 0.1,1.67 ± 0.39,0.614 ± 0.064,0.992 ± 0.24,0.892 ± 0.33,0.987 (active)
CCC1(c2cccc(O)c2)CCCCN(C)C1.Cl (centres undefined),0.894 ± 0.13,0.99 ± 0.054,1 ± 0.047,1.08 ± 0.088,0.963 ± 0.043,0.948 ± 0.21,1.01 (active)
COc1ccc(CNCCc2c[nH]c3ccccc23)cc1C,0.373 ± 0.058,0.574 ± 0.054,1.22 ± 0.06,0.782 ± 0.08,1.04 ± 0.052,2.55 ± 0.19,0.154 (inactive)
CCNc1nc(Cl)nc(NC(C)C)n1,1.25 ± 0.097,0.873 ± 0.082,1.01 ± 0.094,1.01 ± 0.032,1.33 ± 0.21,1.49 ± 0.25,1.03 (active)
CC12CC1(C)C(=O)N(c1cc(Cl)cc(Cl)c1)C2=O (centres undefined),1.06 ± 0.092,1.1 ± 0.097,0.96 ± 0.045,0.942 ± 0.085,1.11 ± 0.081,1.18 ± 0.17,1 (active)
c1ccc2c(c1)Nc1ccccc1S2,1.02 ± 0.25,0.934 ± 0.048,0.881 ± 0.11,0.778 ± 0.026,1.31 ± 0.25,1.32 ± 0.13,0.939 (active)
CC[C@@]1(O)C(=O)OCc2c1cc1n(c2=O)Cc2cc3ccccc3nc2-1 [Prestw-200],1.33 ± 0.23,1.75 ± 0.17,2.95 ± 0.72,3.06 ± 0.081,2.05 ± 0.42,2.66 ± 0.37,0.768 (active)
O=C1NC(=O)C(=Cc2cccn2-c2ccc(Br)cc2)C(=O)N1,1.09 ± 0.09,0.758 ± 0.06,1.08 ± 0.04,0.876 ± 0.094,0.91 ± 0.14,0.844 ± 0.18,0.997 (active)
CC(=O)OC1CCC2(C)C(CCC3C4CCC(=O)C4(C)CCC32)C1 (centres undefined),1.22 ± 0.29,1.06 ± 0.054,1.02 ± 0.089,0.939 ± 0.032,1.21 ± 0.19,1.11 ± 0.18,1.01 (active)
COCCN1C(=O)CN(C2CCN(CC(=O)N3CC(C)OC(C)C3)CC2)C1=O (centres undefined),0.903 ± 0.056,0.889 ± 0.11,0.997 ± 0.073,0.95 ± 0.13,0.979 ± 0.13,1.03 ± 0.29,0.977 (active)
COc1cc2c(c(OC)c1OC)-c1ccc(OC)c(=O)cc1[C@@H](NC(C)=O)CC2,2.45 ± 0.12,1.8 ± 0.14,2.47 ± 0.11,0.0843 ± 0.011,1.5 ± 0.13,1.91 ± 0.42,0.687 (inactive)
CC(=O)OC1CCC2(C)C(=CCC3C4CCC(=O)C4(C)CCC32)C1 (centres undefined),0.92 ± 0.084,0.901 ± 0.076,0.863 ± 0.092,0.969 ± 0.031,1.08 ± 0.095,1.15 ± 0.13,1 (active)
CC12CCC3C(CCC4CC(O)CCC43C)C1CCC2=O (centres undefined),0.888 ± 0.066,1.04 ± 0.051,0.98 ± 0.021,0.949 ± 0.1,0.985 ± 0.033,0.972 ± 0.11,1.01 (active)
O=C1NC(=O)N(c2ccccc2F)C(=O)C1=Cc1ccc(OCc2ccc([N+](=O)[O-])cc2)c(Cl)c1,0.917 ± 0.072,1.03 ± 0.068,0.894 ± 0.057,0.916 ± 0.049,1.22 ± 0.15,1.02 ± 0.065,1.01 (active)
O=[N+]([O-])Nc1ccc(Br)cn1,0.998 ± 0.09,0.98 ± 0.096,0.983 ± 0.048,0.961 ± 0.15,1.09 ± 0.064,1.17 ± 0.095,0.997 (active)
CC[N+]1(C)CCCC(OC(=O)C(O)(c2ccccc2)c2ccccc2)C1 (centres undefined) [Prestw-760],0.921 ± 0.061,0.955 ± 0.092,0.966 ± 0.073,0.952 ± 0.038,1.13 ± 0.09,0.973 ± 0.18,0.994 (active)
COc1ccc(CNCCc2c[nH]c3ccccc23)c(OC)c1C,0.258 ± 0.021,0.924 ± 0.076,2.6 ± 0.15,1.4 ± 0.048,3.32 ± 0.42,2.88 ± 0.25,0.178 (inactive)
COc1ccc(CCNCc2ccc3ccccc3c2)cc1,0.853 ± 0.068,0.755 ± 0.051,1.65 ± 0.11,0.88 ± 0.06,0.98 ± 0.13,2.58 ± 0.29,0.123 (inactive)
N=C(N)NOCCC(N)C(=O)O (centres undefined),1.02 ± 0.076,1 ± 0.058,1.02 ± 0.03,0.979 ± 0.057,0.938 ± 0.12,0.931 ± 0.13,0.998 (active)
COc1cc2c(cc1O)CC1c3c(cc(O)c(OC)c3-2)CCN1C (centres undefined),0.916 ± 0.23,0.96 ± 0.078,0.924 ± 0.092,0.881 ± 0.03,1.17 ± 0.16,1.12 ± 0.11,0.999 (active)
CCCC(=O)c1ccc(N2CCNCC2)c(F)c1,0.404 ± 0.023,1.12 ± 0.069,0.961 ± 0.082,0.861 ± 0.043,1.4 ± 0.14,1.66 ± 0.18,0.951 (active)
Cc1noc(C)c1CC(=O)N1CCCSCC1CN1CCCC1 (centres undefined),0.943 ± 0.093,1.03 ± 0.083,0.906 ± 0.04,1.1 ± 0.065,1.09 ± 0.11,0.972 ± 0.14,1 (active)
COC(=O)COc1ccc(C=C2C(=O)NC(=S)N(c3cccc(Cl)c3Cl)C2=O)cc1OC,0.959 ± 0.09,1.04 ± 0.086,0.932 ± 0.063,0.909 ± 0.048,1.35 ± 0.12,1.14 ± 0.12,1.01 (active)
O=c1[nH]c2ccccc2n1CCCN1CCC(n2c(=O)[nH]c3cc(Cl)ccc32)CC1,0.114 ± 0.018,1.14 ± 0.082,0.973 ± 0.074,0.865 ± 0.026,1.31 ± 0.14,1.12 ± 0.092,0.981 (active)
O=C1NC(=O)C(=CNc2ccccc2C(F)(F)F)C(=O)N1,1.13 ± 0.11,0.946 ± 0.11,1.04 ± 0.1,1.02 ± 0.034,1.21 ± 0.24,1.2 ± 0.2,1.02 (active)
